D1 ag = human D1 receptor agonism | 360,000 compounds, 1% hits | activation, % at 2 µM | AID 504660 | P21728 | HEK293 T-REx D1 cells, calcium flux, agonist mode
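Tetracycline-induced HEK293 TREx D1 cells, force-coupled to calcium signalling, were dye-loaded with a no-wash calcium kit. Compound was pin-added after a 10 s baseline. Fluorescence was read kinetically at 1 cycle/s for 180 s, with calcium rises flagged as agonism.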
D1 PAM = potentiators of human D1 dopamine receptor | P21728 | HEK293 TREx D1 cells, calcium flux, dopamine EC20 potentiation | potentiation, % at 10 µM | 360,000 compounds, 0.036% hits; in the data active means potentiation above about 30%
TRHR agonist = agonists of human TRH receptor; P34981; TRHR cells, calcium flux fluo-8, FDSS agonist mode; activation, % at 2 µM; 360,000 compounds, 0.18% hits; AID 493084
Target sequence (P34981 whole entry, looked up): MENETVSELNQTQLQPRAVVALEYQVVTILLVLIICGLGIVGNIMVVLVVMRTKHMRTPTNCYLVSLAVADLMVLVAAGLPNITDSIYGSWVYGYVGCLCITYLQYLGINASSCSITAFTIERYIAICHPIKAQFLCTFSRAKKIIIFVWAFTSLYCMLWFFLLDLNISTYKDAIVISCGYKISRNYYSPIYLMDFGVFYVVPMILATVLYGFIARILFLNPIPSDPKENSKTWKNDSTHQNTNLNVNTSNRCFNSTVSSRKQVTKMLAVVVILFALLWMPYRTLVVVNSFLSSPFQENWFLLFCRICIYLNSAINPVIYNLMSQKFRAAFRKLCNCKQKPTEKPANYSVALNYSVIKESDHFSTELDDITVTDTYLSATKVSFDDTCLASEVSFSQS
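TRHR-expressing cells loaded with fluo-8 calcium dye; 23 nL library compound pin-transferred, kinetic FDSS fluorescence (Ex 480/Em 530) recorded about 180 s for agonist-induced calcium release, before a 10 nM TRH EC20 addition for potentiator mode.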
D1 antag = human D1 dopamine receptor antagonism; P21728; HEK293 TREx D1 cells, calcium flux, dopamine EC80; active compounds read low; activity change, negative = inhibition, % at 10 µM; 360,000 compounds, 3.2% hits; in the data active means activity change below about -30%
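After overnight tetracycline induction at 30 C, force-coupled D1 HEK293 cells took up a no-wash calcium dye at room temperature. Compounds were added and monitored 180 s, and the response to EC80 dopamine was then recorded.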
TRHR enhancer = TRH receptor (human) allosteric enhancement; enhancement, % at 2 µM; 360,000 compounds, 0.66% hits; AID 493056; P34981; TRHR cells, fluo-8 calcium fluorescence, EC20 TRH enhancement; in the data active means enhancement above about 30%
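Enhancer read-out: after compound pinning and an initial kinetic agonist-mode read, an EC20 of TRH (10 nM final) was injected and fluo-8 calcium signal (Ex 480/Em 530) followed at 1 s/cycle for 100 cycles in TRHR-expressing cells.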
Numbers stand for hits; . = inactive; / = no result shown; ! = not confirmed by another sample. An excerpt weighted towards active compounds, which were near 4.7% of everything screened. Unless noted, no stated cut-off is given here; in the data, active means activation above about 30%; inactive means the rest.

SMILES	D1 ag	D1 PAM	TRHR agonist	D1 antag	TRHR enhancer
COCC(=O)N/N=C\c1ccc(OC/C=C/c2ccccc2)c(OC)c1	.	.	.	.	.
CC(=O)COc1ccc2c(-c3cccc([N+](=O)[O-])c3)cc(=O)oc2c1	.	.	.	.	.
CCn1c(SCc2ccccc2C)nc(=O)c2c(C(=O)OC)cc(C3CC3)nc21	.	.	.	.	.
CCCOc1ccc(NC(=O)CC2C(=O)N(c3ccc(Cl)cc3)C(=O)N2CCc2ccncc2)cc1 (stereo not given)	.	.	.	-35	.
COc1ccc(S(=O)(=O)c2cn(C)c3cc(N4CCCC4)c(F)cc3c2=O)cc1	.	.	.	.	.
O=[S+]([O-])(c1c(F)cccc1F)N1CCN([S+](=O)([O-])c2csc3ccccc23)CC1	.	.	.	.	.
COc1ccc(C(F)(F)F)cc1NC(=O)C(OC(=O)CNC(=O)c1ccccc1)c1ccccc1 (stereo not given)	.	.	.	.	.
CC(C)CN1CN(Cc2ccccc2)CNC1=S	.	.	.	-31	.
COc1ccc(C2N(C(=O)CN3CCCC3)CCCN2S(=O)(=O)c2ccccc2)cc1 (stereo not given)	32	.	.	.	.
CCc1ccc(NC(=O)Cn2c(=O)n(CC3CCCO3)c(=O)c3cc(OC)c(OC)cc32)cc1 (stereo not given)	.	.	.	.	.
Cc1ccc(NC(=O)CN2C(=O)COc3ccc(S(=O)(=O)N4CCCCCC4)cc32)c(C)c1	.	.	.	.	.
COc1cc(C(=O)N2CCCCCCC2)ccc1OC1CCN(C(C)=O)CC1	.	.	.	.	.
CN(C)C(=O)c1ccc(NC(=O)c2cccc(S(=O)(=O)N3CCCc4ccccc43)c2)cc1	.	.	.	-31	.
CCOc1cccc(C(=O)Nc2ccc3[nH]ncc3c2)c1	.	.	.	-31.7	.
CN(C)S(=O)(=O)c1cc(NC(=O)COC(=O)CCSc2ccc(Cl)cc2)ccc1Cl	.	.	.	-43.3	.
N#Cc1c(-c2ccccc2)cc(-c2ccc(O)cc2)nc1N	.	.	.	-42	.
COc1ccc([N+](=O)[O-])cc1/C=N/NC(=O)CNC(=O)C(c1ccccc1)c1ccccc1	.	.	.	-32	.
Cc1ccc(-n2c(=O)c3sccc3n(CC(=O)NC3CCCC3)c2=O)cc1	.	/	.	.	.
COC(=O)c1ccc(NC(=O)CSc2nc(=O)[nH]c3c2CCCC3)cc1	.	.	.	/	.
CCCCCOC(=O)NCC(O)c1ccccc1 (stereo not given)	.	.	.	-33.5	.
COc1ccc(S(=O)(=O)NCCc2csc3nc(-c4ccc(Cl)cc4)nn23)cc1C	.	.	.	/	.
Cc1ccc(OCC(=O)Nc2cc(C)on2)c([N+](=O)[O-])n1	.	.	.	.	.
O=C(CSc1nc2ccccc2[nH]1)NC(=O)NCc1ccco1	.	.	.	-40	.
Cc1ccc(SCc2c(C(=O)N/N=C/c3ccncc3)nnn2-c2nonc2N)cc1	.	.	.	-42	.
Cc1occc1C(=O)/C(C#N)=C/c1ccc(O)c(Br)c1	45	/	.	.	.
SMILES	D1 ag	D1 PAM	TRHR agonist	D1 antag	TRHR enhancer
COc1ccc(CC(=O)Nc2ccc(F)c(Cl)c2)cc1S(=O)(=O)N1CCOCC1	.	.	.	-35	.
COc1ccccc1CNC(=O)c1c[nH]c2ccc(S(=O)(=O)Nc3cc(C)cc(C)c3)cc2c1=O	.	.	.	.	.
CN1CCN(c2ccc(NC(=O)c3ccc(-c4ccc(Cl)cc4)o3)cc2)CC1	.	.	.	-72.1	.
CC(C)(C)OC(=O)NCCCCCc1nnc(SCc2cccc(F)c2)o1	.	.	.	-36	.
Cc1ccc(-n2c(Cc3cccn3C)nnc2SCC(=O)Nc2nnc(C)s2)cc1	.	.	.	.	.
COc1ccc(NC(=O)CCn2c(=O)c3cccn3c3ccccc32)cc1	.	.	.	.	.
COc1cc(NC(=O)CCN2CCN(Cc3ccccc3)CC2)cc(OC)c1	.	.	.	.	.
Nc1nnc(SCC(=O)Nc2ccccc2C(F)(F)F)s1	.	.	.	.	.
CCc1ccccc1NC(=O)C(C)n1c(=O)cc(C)c2c(C)nn(-c3ccccc3)c21 (stereo not given)	.	.	.	.	.
O=C(Nc1ccc(S(=O)(=O)N2CCCC2)cc1)C1CCCCC1	.	.	.	.	.
CCCCCC(=O)Nc1ccc(N2CCN(CC)CC2)c(Cl)c1	.	.	.	-52	.
COc1cc(CNCc2c[nH]c3ccccc23)cc(OC)c1	.	.	.	-40	.
CCOC(=O)c1ccc(COC(=O)CNC(=O)CNC(=O)Cc2ccccc2)cc1	.	.	.	.	.
Cc1ccc(CNC(=O)c2cc(=O)c3cc(C)ccc3o2)cc1	60!	.	.	.	.
CS(=O)(=O)C1=NSC2=NC(=O)/C(=C\c3ccc(OC(=O)c4ccco4)cc3)C(=N)N21	.	.	.	-31	.
CCOC(=O)C(=O)Nc1ccc(F)cc1	.	.	.	.	.
S=C(Nc1ccccc1)NC1CCN(Cc2ccccc2)CC1	.	.	.	.	.
CCNC(=S)Nc1ccc(Cl)c([N+](=O)[O-])c1	.	.	.	-39.4	.
O=C(O)c1ccc2c3c(cccc13)C(=O)N(c1ccccc1)C2=O	.	.	.	.	.
COc1ccc(C(=O)NC2(C(F)(F)F)C(=O)NC(C)=C2C#N)cc1OC (stereo not given)	.	.	.	.	.
COc1ccc(NC(=O)Nc2nc(C)cc(C)n2)c(OC)c1	.	.	.	-34	.
Cc1ccc(NC(=O)CN(C)C(=O)c2ccc(C(F)(F)F)cc2)cc1	.	.	.	-32	.
Cc1ccc(C)c(N2CCN(S(=O)(=O)c3ccc4c(c3)CCN4C(=O)CCC(=O)O)CC2)c1	.	/	.	-34.2	.
COc1ccc(Cn2c(=O)c3c(nc(NCCO)n3C)n(C)c2=O)cc1	.	.	.	-32.8	.
CSc1cc(C)nc(N(C)C(C)=O)n1	.	.	.	.	.
SMILES	D1 ag	D1 PAM	TRHR agonist	D1 antag	TRHR enhancer
O=C(COc1ccccc1)NCCS(=O)(=O)N1CCN(c2ccccc2)CC1	.	.	.	-35	.
COc1ccc(CCNC(=O)C(=O)NCC(c2ccco2)S(=O)(=O)c2ccccc2)cc1OC (stereo not given)	.	.	.	/	.
COc1ccc(C2(c3ccc(OC)cc3)NC(=O)N(CC(=O)Nc3ccccc3C(F)(F)F)C2=O)cc1	.	.	.	.	.
COc1ccc(NC(=O)COc2nsnc2N2CCCCC2)cc1	.	.	.	-33.7	.
CCOc1ccc(N(CC)S(=O)(=O)N2CCCC(C(=O)Nc3cc(Cl)ccc3C)C2)cc1 (stereo not given)	.	.	.	.	.
O=C(CCCN1C(=O)C(c2ccccc2)Oc2cccnc21)Nc1cccc(F)c1 (stereo not given)	.	.	.	-44.1	.
O=S(=O)(c1ccccc1)c1nnn2c1nc(NCc1ccc(Cl)cc1)c1sccc12	.	.	.	-33.6	.
Cc1ccc(CSc2nc3cccnc3n2Cc2nc(-c3ccccc3F)oc2C)cc1	.	.	.	.	.

High-throughput results deposited in PubChem BioAssay by National Center for Advancing Translational Sciences (NCATS).
